The list is not random: actives were taken first. Their share in the collection is about 6.9%.
HCV NS3h FP: blocks HCV NS3 helicase binding to DNA | NS3h Cy5-dT15 DNA binding, fluorescence polarization | inhibition, % at 100 µM | hit rate 1.6% among 16,000 | AID 687043;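 active = inhibition above the average over every tested compound plus 3 SD, cut at about 40% in these data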
Cy5 interf NS3h: enhances or quenches Cy5 fluorescence in NS3h assay; AID 720488; fluorescence interference ratio at 100 µM; hit rate 6% among 16,000; Cy5-dT15 DNA with NS3h, fluorescence interference; actives lie on both sides; signal over control mean, under 1 quenches;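 active = compound fluorescence over control fluorescence at most 0.8, a quencher, or at least a set upper limit, an enhancer; inactive = ratio between 0.8 and the set upper limit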
The depositor's hits bear a star.

SMILES	HCV NS3h FP	Cy5 interf NS3h
O=C(Nc1ccc(/C=C/C(=O)c2cccs2)cc1)c1ccc(Br)cc1	-4	1
CCC1=NN(C(=O)c2ccc([N+](=O)[O-])cc2)C(O)(c2ccncc2)C1 (configuration not stated)	3	1
Cc1ccc(N2C(=O)CC(NCc3cccnc3)C2=O)cc1 (configuration not stated)	8	1.3*
O=C(NCC1CCCO1)c1cc2nc(-c3ccccc3)cc(-c3ccccc3)n2n1 (configuration not stated)	16	0.62*
CC(C1CC1)N(Cc1ccccc1)C(=O)Nc1cccc([N+](=O)[O-])c1 (configuration not stated)	7	0.61*
COc1ccc(N(CC(=O)Nc2ccc(C(=O)N3CCOCC3)cc2)S(=O)(=O)c2ccccc2)cc1	13	0.72*
Cc1ccc(-c2cc(NC(=O)COc3ccccc3)n[nH]2)cc1	30	0.82
Cc1ccc(-n2cnc(N)c2C(=O)c2ccc([N+](=O)[O-])cc2)cc1	14	1
Cc1ccc(C(=O)Nc2ccccc2)cc1[N+](=O)[O-]	10	0.63*
COc1ccc(/C=C2/SC(=O)N(CNc3cc(C)ccc3C)C2=O)cc1OC	5	1
O=C(COC(=O)c1ccc(N2C(=O)c3ccccc3C2=O)cc1)COC(=O)c1ccc(N2C(=O)c3ccccc3C2=O)cc1	4	0.93
CS(=O)(=O)c1ccc2nc(NC(=O)c3ccccc3)sc2c1	13	1.1
CCOc1ccc(NC(=O)c2ccc(S(=O)(=O)N(C)C)cc2)c([N+](=O)[O-])c1	16	0.57*
COc1cc(C=C2C(=O)NC(=O)NC2=O)ccc1OCCC(C)C	24	0.8*
O=C(CC(c1ccccc1)c1ccccc1)Nc1ccc(Cl)cn1	9	0.66*
NS(=O)(=O)c1ccc(CNC(=O)c2ccccc2Cl)cc1	-2	0.94
COc1cccc(NC(=O)c2cc(Cl)ccc2Cl)c1	-2	1
O=Cc1cccc(OCc2ccc(F)cc2)c1	14	1
O=C(COc1ccc2c(c1)oc(=O)c1ccccc12)OCc1ccccc1	-1	0.94
O=C(Nc1nccs1)c1cccc(N2C(=O)c3ccccc3C2=O)c1	-41	1.2*
Cc1ccc2[nH]c(O)c(N=Nc3ccc([N+](=O)[O-])cc3[N+](=O)[O-])c2c1Br	17	0.74*
CN1C(=O)C(=O)c2cc(Br)ccc21	10	0.74*
COc1ccc(C(=O)c2coc3ccc(O)cc23)cc1	16	1
CN1C(=O)C(=Cc2cccc(Br)c2)C(=O)N(C)C1=O	19	0.98
O=C(c1nn2c(c1Br)NC(c1cccs1)CC2C(F)(F)F)N1CCCC1 (configuration not stated)	15	0.51*
SMILES	HCV NS3h FP	Cy5 interf NS3h
COCCCNC(=O)CN(c1cccc([N+](=O)[O-])c1)S(=O)(=O)c1ccccc1	14	0.73*
CCOc1ccc(/C=C2\C(=O)NC(=S)N(c3ccc(C)cc3)C2=O)cc1Cl	6	0.9
O=C1C(=C/C(Br)=C/c2ccccc2)SC(=S)N1Cc1ccccc1	8	1.1
COc1ccc(N(CC(=O)NC(C)c2ccccc2)S(C)(=O)=O)c(OC)c1 (configuration not stated)	2	1.1
O=[N+]([O-])c1ccc(N2CCOCC2)cc1[N+](=O)[O-]	-14	1.1
CSc1nc(=O)n(-c2ccc3ccccc3c2)c(C)c1C(C)=O	1	0.95
Cc1cc(-c2ccc(F)cc2)nc2cc(C(=O)O)nn12	4	0.94
CCc1ccc(N2C(=O)/C(=C/c3ccc(O)c(Cl)c3)C(=O)NC2=S)cc1	0	1.2
CCN1C(=O)/C(=C\c2cn(-c3ccccc3)nc2-c2ccc(Br)cc2)SC1=S	7	1.1
Cc1cc(=O)[nH]c(Nc2nc(C)c3cccc(C)c3n2)n1	36	1.1
O=C(Nc1ccc(OC(F)(F)F)cc1)c1cc2n(n1)C(C(F)(F)F)CC(c1cccs1)N2 (configuration not stated)	9	0.71*
Cc1ccc(/C=C(\C#N)c2nc3ccccc3s2)cc1	3	0.86
O=C(Nc1ccccc1Br)c1ccc(OC(F)F)cc1	11	1
O=C1C(=O)N(CCCn2ccnc2)C(c2cccc([N+](=O)[O-])c2)C1=C(O)c1ccc(Cl)cc1 (configuration not stated)	1	0.98
COc1ccccc1N1CCN(/N=C\c2ccc(Cl)c([N+](=O)[O-])c2)CC1	19	0.97
O=C(COc1cccc2ccccc12)NCc1cccnc1	17	0.74*
O=C(CCCOc1ccc(Cl)cc1Cl)Nc1ncn[nH]1	1	0.97
Cc1ccc(C(=O)CCNc2ccc(C)c(C)c2)o1	10	0.91
COc1ccc(OCCNc2cc(Cl)ccc2[N+](=O)[O-])cc1	6	1.1
CN(C)/C(=N\OC(=O)c1ccc([N+](=O)[O-])cc1)c1nonc1N	19	0.67*
S=C(Nc1ccccc1)Nc1ccc(Cc2ccc(NC(=S)Nc3ccccc3)cc2)cc1	5	0.94
Clc1ccc(-c2noc(-c3ccc(I)cc3)n2)cc1	-1	1
O=C(/C=C/c1ccco1)Nc1cc(Cl)ccc1C(=O)O	63*	0.9
Cc1ccc(CN2CCN(S(C)(=O)=O)CC2)cc1	8	0.68*
CCOc1ccc(NC(=O)CN(c2ccc(C(C)C)cc2)S(=O)(=O)c2ccccc2)cc1	6	0.99
SMILES	HCV NS3h FP	Cy5 interf NS3h
COc1cc(/C=c2\sc3nc4ccccc4n3c2=O)cc(Cl)c1OCCOc1ccc(Br)cc1	36	0.98
O=C(Nc1ccc(F)c([N+](=O)[O-])c1)C(c1ccccc1)c1ccccc1	8	1
COc1cc(/C=C2\NC(=S)NC2=O)ccc1Oc1ccc([N+](=O)[O-])cn1	12	0.83
COC(=O)c1ccccc1NC(=O)CN(c1ccc(C(C)C)cc1)S(=O)(=O)c1ccccc1	11	0.99
CCc1ccccc1NC(=O)[C@H]1CC=CC[C@H]1C(=O)O	19	0.74*
CCOc1cccc(C(=O)Nc2nnc(C(c3ccccc3)c3ccccc3)s2)c1	10	1.1
O=C(CN1CCOCC1)N/N=C\c1c[nH]c2ccccc12	-5	1
CCC1=NN(C(=O)c2cccc(C)c2O)C(O)(c2ccc(Br)cc2)C1 (configuration not stated)	-6	0.77*
COc1cc(/C=C2\NC(=S)NC2=O)c([N+](=O)[O-])cc1OC	-20	0.51*
CS(=O)(=O)N(CC(=O)Nc1ccc(Oc2ccccc2)cc1)c1cccc(Cl)c1	10	0.99
Cc1ccc(NC(=O)C2C3CC/C=C\CCC32)cc1 (configuration not stated)	2	1
CCCCn1c(CN2C(=O)c3ccccc3C2=O)nc2ccccc2c1=O	-2	1
COC(=O)c1cc2nc(-c3ccc(Br)cc3)cc(C(F)(F)F)n2n1	5	0.99
CCOC(=O)c1c(NC(=S)Nc2ccc(OC)cc2)sc2c1CCCCC2	6	1.1
Cc1ccc(CNC(=O)C(=O)NCC(C)C)cc1	2	1
Cc1ccc2[nH]c(O)c(N=Nc3ccc([N+](=O)[O-])cc3)c2c1	4	0.93
CCOC(=O)c1ccc(NC(=O)c2ccc(C(=O)Nc3ccc(C(=O)OCC)cc3)cc2)cc1	4	1.1
O=C1/C(=C/C=C/c2ccccc2)SC(=S)N1c1cccc(C(F)(F)F)c1	17	0.75*
COC(=O)c1c(C)oc2ccc(OCc3c(F)cccc3Cl)cc12	10	0.91
CC(=O)N1CCN=C1Nc1c(Cl)cccc1Cl	12	0.6*

Assay outcomes: PubChem BioAssay, Milwaukee Institute for Drug Discovery
